High-throughput results: PubChem, National Center for Advancing Translational Sciences (NCATS)
D2 PAM-1 – D2 dopamine receptor (human) potentiation; P14416; HEK293 T-REx D2, calcium flux, EC20 dopamine potentiation; potentiation, % at 10 µM; hit rate 0.34% among 340,000;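 active means potentiation over 3 SD above the plate norm, cut at about 30% in these data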; further: 0% is about no effect
Target sequence (P14416 whole entry, looked up): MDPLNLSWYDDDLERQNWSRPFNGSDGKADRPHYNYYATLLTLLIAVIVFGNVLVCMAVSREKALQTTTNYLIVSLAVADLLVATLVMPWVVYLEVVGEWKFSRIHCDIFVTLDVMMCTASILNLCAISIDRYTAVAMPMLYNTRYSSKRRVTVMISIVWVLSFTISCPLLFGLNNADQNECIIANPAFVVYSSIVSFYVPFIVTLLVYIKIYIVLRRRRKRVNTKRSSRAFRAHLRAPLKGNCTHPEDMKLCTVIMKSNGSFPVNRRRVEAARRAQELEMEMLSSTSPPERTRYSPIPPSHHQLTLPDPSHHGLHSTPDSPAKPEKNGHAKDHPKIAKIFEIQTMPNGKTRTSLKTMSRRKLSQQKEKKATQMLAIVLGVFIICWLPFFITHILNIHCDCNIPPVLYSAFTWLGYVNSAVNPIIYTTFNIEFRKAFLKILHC
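Tetracycline-induced Hek293 Trex D2 cells, force-coupled to calcium, loaded with no-wash calcium dye. Compound added with 180 s kinetic read for agonism, then EC20 dopamine and a further 180 s read for potentiation.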
D2 ag-1 – D2 dopamine receptor (human) agonism; P14416; HEK293 T-REx D2 cells, calcium flux agonist mode; activation, % at 2 µM; hit rate 0.53% among 340,000; AID 485358;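 active means activation over 3 SD above normal in the single-dose calcium agonist read, cut at about 30% in these data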; further: 0% is about no effect
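Agonism is scored from calcium flux in a force-coupled, inducible HEK293 cell line expressing D2, read kinetically for 180 s after compound addition against dopamine controls.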
D2 antagonist – D2 dopamine receptor (human) antagonism. P14416. HEK293 TREx D2 cells, calcium flux, dopamine EC80. inhibition, % at 10 µM. hit rate 2% among 340,000. AID 485344; in the data active means inhibition above about 30%; inactive means below that, where a call was filed; further: 0% is about no effect
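In this primary screen, negative modulation is detected by tracking calcium flux after an EC80 dopamine challenge in inducible HEK293 T-REx D2 cells preexposed to test compound for 180 s.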
D2 PAM-2 – positive allosteric modulators of human D2 dopamine receptor; AID 624464; DiscoveRx D2 beta-arrestin cells, luminescence, 90 min; 100% = 57 uM dopamine signal; P14416; potentiation, % (test concentration not listed); hit rate 0.23% among 360,000; in the data active means potentiation above about 50%
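PathHunter D2 cells, attached overnight at 37 deg C, received compound in DMSO plus dopamine at EC20 (50 nM final) for 90 min at 37 deg C. Beta-arrestin recruitment was read as luminescence after 1 h with detection reagent at ambient temperature.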
D2 ag-2 – activates the human D2 dopamine receptor | AID 624465 | hit rate 0.084% among 360,000 | activation, % (no concentration beside the values) | P14416 | DiscoveRx PathHunter D2 beta-arrestin, luminescence, 90 min; 100% = 57 uM dopamine signal; in the data active means activation above about 40%
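DiscoveRx PathHunter D2 beta-arrestin cells (2,100/well) attached overnight, then compound-stimulated 90 min at 37 C in HBSS/10 mM HEPES/0.1% Tween-20 buffer; beta-galactosidase complementation read by luminescence after 1 h at ambient temperature. Dopamine 57 uM final (EC100) as control.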
* marks the source's active call; other numbers are inactive results; ? = inconclusive; . = not tested or not shown. Rows were chosen to be rich in hits. Some 2.4% of all compounds tested hit in one or more screens of this group.

SMILES	D2 PAM-1	D2 ag-1	D2 antagonist	D2 PAM-2	D2 ag-2
Cc1ccc(C(=O)NCCc2csc(C)n2)cc1	1.7	0.1	42.7*	-1.8	-7.1
COc1ccc(NS(=O)(=O)c2coc(C(N)=O)c2)cc1Cl	-2.4	0.7	30.8*	0.4	4.3
O=c1[nH]c(/C=C/c2ccccn2)nc2ccccc12	1.9	1.1	37.1*	-6.1	-9.2
CCCCCCC(O)(c1ccc(OC)cc1)C(CN1CCOCC1)c1ccccc1 (stereo not given)	4.7	0.9	30.7*	-15.6	-3.4
Nc1ccc(C2=Nc3cccc4cccc(c34)N2)cc1	-3.7	-1.3	8.7	4.4	?
CCN1CCOC(=O)C1CC(=O)Nc1cccc(OC)c1 (stereo not given)	20.8	-1.1	.	.	.
C(=N\Nc1nc2ccccc2s1)/c1cccs1	-2.9	1.1	37.5*	3.2	0.6
CN1C(=O)Cc2cc(S(=O)(=O)CCC(=O)N3CCN(c4ccc(Cl)cc4)CC3)ccc21	0.1	-0.4	.	.	.
Cc1cccc(OC(=O)c2cc(-c3ccc4c(c3)OCCO4)on2)c1C	1.1	2.5	.	.	.
COc1ccccc1CNC(=O)N[C@@H](Cc1ccccc1)C(=O)O	-0.3	-0.1	37.0*	-6.2	-0.7
Cc1ccc(SCC(=O)Nc2ccc3oc(-c4cccc(Cl)c4)nc3c2)cc1	12.8	-0.4	.	.	.
O=C(COCc1cc(-c2ccc3c(c2)OCO3)on1)N1CCCCC1	4.1	-1.5	77.7*	-8.0	-0.5
Cc1ccc(SCc2nc(-c3ccc(C(=O)NCc4ccc(Cl)cc4)cc3)oc2C)cc1	2.9	1.1	.	.	.
O=C(CS(=O)(=O)c1ccc(F)cc1)NCc1ccccc1	-0.5	0.8	34.3*	0.4	-6.4
N#Cc1cnn(Cc2ccccc2)c1/N=C/N1CCOCC1	.	0.9	34.2*	4.0	-3.0
C#CCOCCOCCOCCNc1nc(N2CCN(C(=O)[C@H]([C@@H](C)CC)n3cc(CCCN=C(N)N)nn3)CC2)nc(N2CCN(C(=O)[C@H](CCCCN)n3cc(CCCC)nn3)CC2)n1	2.3	0.3	4.8	-9.9	-3.2
Cc1ccccc1NC(=O)NC1CCS(=O)(=O)C1 (stereo not given)	2.4	0.1	-7.4	3.9	-0.8
CSc1nc2c(c(=O)n1C)SC(C)C2 (stereo not given)	1.1	0.6	20.5	-3.5	-2.0
Cc1ccc(CNC(=O)c2cc(S(=O)(=O)N3CCCCC3)cn2C)cc1	-0.8	0.9	.	.	.
CC(Sc1nc(O)c(-c2ccccc2)c(=O)[nH]1)C(=O)Nc1ccc(Cl)cc1 (stereo not given)	3.5	-2.3	-31.6	-8.7	2.8
O=C(NCC1CCCO1)c1cc(S(=O)(=O)Nc2ccc(Br)cc2)ccc1Cl (stereo not given)	2.6	0.2	52.5*	8.8	2.1
CN(C(=O)CSc1nc2ccc(NC(=O)c3ccco3)cc2s1)c1ccccc1	0.8	-0.2	.	.	.
Cc1ccc(-c2nc3cnccn3c2Nc2ccc3c(c2)OCO3)o1	-4.9	0.6	35.5*	9.1	5.2
COc1cc(OC)c(C2=Nc3ccc(Br)cc3C(c3ccccc3)N2CC(=O)NN)cc1OC (stereo not given)	-19.0	0.1	78.5*	-4.4	-6.0
CCN(CC)CCNC(=O)c1cn(-c2ccccc2)nc1-c1cccs1	-23.9	0.8	36.8*	-16.9	-1.0
SMILES	D2 PAM-1	D2 ag-1	D2 antagonist	D2 PAM-2	D2 ag-2
COc1ccc(-c2c3c(=O)n(C)c(=O)n(C)c3c3n2-c2ccccc2NC3c2ccc(O)cc2O)cc1 (stereo not given)	-4.7	0.3	.	.	.
CC1(C(=O)NS(=O)(=O)c2ccc(Cl)cc2)CCN1C(=O)Cc1cccs1 (stereo not given)	.	.	.	4.1	-1.3
C[C@H](NC(=O)OCc1ccccc1)c1nnc([C@H](C)NC(=O)OCc2ccccc2)o1	9.2	-0.2	38.3*	-8.4	6.0
C/C(Cn1cnc([N+](=O)[O-])n1)=N\NC(=O)c1ccccc1	-9.5	-0.6	-6.8	1.9	-1.2
CC(=O)C1=NOC(CNC(=O)c2c(-c3ccccc3Cl)noc2C)C1 (stereo not given)	31.7*	0.1	-6.3	-2.1	6.7
COc1ccc(S(=O)(=O)NC2CCN(Cc3ccccc3)CC2)cc1NC(C)=O	-7.8	-0.8	8.6	-4.5	6.8
COc1ccc(C2CC(c3cc(Br)ccc3F)n3nnnc3N2)cc1 (stereo not given)	33.5*	-0.3	12.4	18.6	0.1
CCc1cccc(CN2CCC(CNC(=O)Nc3ccc(Cl)cc3)CC2)c1	-17.4	-0.1	35.5*	-20.9	-3.9
CCCCn1c2ccc(F)cc2c2nnc(SCCN3CCOCC3)nc21	-4.2	-0.5	8.0	-11.7	4.6
COC(=O)/C(=C/c1ccccc1)NC(=O)c1ccco1	2.1	-0.1	38.6*	-1.6	-1.5
CCC(C)c1ccccc1NC(=O)COC(=O)c1ccc2[nH]c3c(c2c1)CCCC3 (stereo not given)	-17.1	-0.4	70.5*	14.2	5.0
Cc1ccc(SCCC(=O)NC(C)(C)C)cc1	12.1	0.2	-0.8	-7.1	-2.2
CCOC(=O)C(C)NC(=O)c1c2c(nc3ccccc13)C(=O)N(C1CCCCC1)C2 (stereo not given)	-9.6	.	.	.	.
